# Reference: the supplement of paper PMC11732987, “Enantioselective OTUD7B fragment discovery through chemoproteomics screening and high-throughput optimisation” (Communications Chemistry, 2025)
# Unmarked numbers belong to inactive results.
# Key:
# Assay in all cases: log2 ratio of Biotin-Ahx-Ub-VS probe labelling (fragment/DMSO); higher = less target engagement (more negative = stronger competition), active = hit call of the paper (q ≤ 0.05, log2 ratio ≤ -1)
# Details in all cases: compound concentration: 200 uM; treatment time: 3 h
# OTUD6B = target: T1, OTUD6B (UniProt Q8N6M0)
# T1 sequence (whole entry): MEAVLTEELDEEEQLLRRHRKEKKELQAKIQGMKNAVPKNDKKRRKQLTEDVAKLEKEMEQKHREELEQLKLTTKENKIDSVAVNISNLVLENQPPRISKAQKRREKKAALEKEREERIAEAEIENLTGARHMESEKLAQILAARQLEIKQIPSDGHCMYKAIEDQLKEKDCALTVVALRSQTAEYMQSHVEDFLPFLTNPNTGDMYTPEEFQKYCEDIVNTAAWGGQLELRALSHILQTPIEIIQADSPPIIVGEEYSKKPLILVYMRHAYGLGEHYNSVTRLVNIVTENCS
# In short: (§1)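 Labelled DUBs from HEK293T lysate were NeutrAvidin-enriched, digested with LysC and trypsin, and run by diaPASEF LC-MS/MS. Before that, each 495 µg sample in Tris/CHAPS/IGEPAL buffer with protease inhibitors was treated in triplicate with fragment at 200 µM or vehicle for 3 h, then with Biotin-Ahx-Ub-VS at 0.5 µM final for 1 h. Values are average log2 ratios of fragment over vehicle by unpaired t-test, based on global-median-normalised Spectronaut label-free quantities from proteins with ≥2 unique peptides.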
# OTUD7B = target: T2, OTUD7B (UniProt Q6GQQ9)
# T2 sequence (whole entry): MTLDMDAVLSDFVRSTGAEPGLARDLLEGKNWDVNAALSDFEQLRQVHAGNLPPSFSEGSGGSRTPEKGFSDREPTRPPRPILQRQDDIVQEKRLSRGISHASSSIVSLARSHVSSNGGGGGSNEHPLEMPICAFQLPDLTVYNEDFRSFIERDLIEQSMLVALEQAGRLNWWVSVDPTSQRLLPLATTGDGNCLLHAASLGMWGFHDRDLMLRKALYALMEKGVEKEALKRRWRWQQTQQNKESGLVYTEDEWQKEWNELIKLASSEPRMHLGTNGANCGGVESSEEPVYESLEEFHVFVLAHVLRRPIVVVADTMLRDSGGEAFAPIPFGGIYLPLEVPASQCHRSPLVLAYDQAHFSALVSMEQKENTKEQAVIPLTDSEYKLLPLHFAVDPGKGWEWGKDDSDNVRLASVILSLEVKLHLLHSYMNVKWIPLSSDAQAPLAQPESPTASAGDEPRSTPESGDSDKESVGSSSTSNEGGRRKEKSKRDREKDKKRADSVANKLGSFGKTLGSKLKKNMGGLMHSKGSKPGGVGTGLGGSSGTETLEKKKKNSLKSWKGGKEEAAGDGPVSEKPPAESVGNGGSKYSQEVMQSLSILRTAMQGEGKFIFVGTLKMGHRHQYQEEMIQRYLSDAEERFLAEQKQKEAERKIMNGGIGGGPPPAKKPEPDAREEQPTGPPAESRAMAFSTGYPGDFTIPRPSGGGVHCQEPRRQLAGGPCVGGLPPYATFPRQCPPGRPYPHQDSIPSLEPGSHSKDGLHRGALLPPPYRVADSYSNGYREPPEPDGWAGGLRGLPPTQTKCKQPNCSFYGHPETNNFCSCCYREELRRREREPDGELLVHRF
# In short: as §1
# PRPF8 = PRPF8 (UniProt Q6P2Q9)
# In short: as §1
# PSMD7 = target: T3, PSMD7 (UniProt P51665)
# T3 sequence (whole entry): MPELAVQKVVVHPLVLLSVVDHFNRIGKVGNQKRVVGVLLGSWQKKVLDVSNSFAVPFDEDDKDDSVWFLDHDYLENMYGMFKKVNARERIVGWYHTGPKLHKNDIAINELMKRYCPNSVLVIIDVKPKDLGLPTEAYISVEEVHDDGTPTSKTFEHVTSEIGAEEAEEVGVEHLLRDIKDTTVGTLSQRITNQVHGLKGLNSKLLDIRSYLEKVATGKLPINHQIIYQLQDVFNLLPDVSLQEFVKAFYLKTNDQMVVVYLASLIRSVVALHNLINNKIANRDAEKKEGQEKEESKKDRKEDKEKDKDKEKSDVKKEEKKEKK
# In short: as §1
# UCHL1 = UCHL1 (UniProt P09936)
# In short: as §1
# UCHL3 = target: T4, UCHL3 (UniProt P15374)
# T4 sequence (whole entry): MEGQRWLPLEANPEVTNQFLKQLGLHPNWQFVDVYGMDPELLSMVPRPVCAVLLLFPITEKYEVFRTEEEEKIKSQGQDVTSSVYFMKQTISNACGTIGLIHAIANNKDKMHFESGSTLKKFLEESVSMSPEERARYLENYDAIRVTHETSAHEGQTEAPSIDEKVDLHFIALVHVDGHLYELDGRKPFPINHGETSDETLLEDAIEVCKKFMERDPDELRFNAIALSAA
# In short: as §1
# UCHL5 = target: T5, UCHL5 (UniProt Q9Y5K5)
# T5 sequence (whole entry): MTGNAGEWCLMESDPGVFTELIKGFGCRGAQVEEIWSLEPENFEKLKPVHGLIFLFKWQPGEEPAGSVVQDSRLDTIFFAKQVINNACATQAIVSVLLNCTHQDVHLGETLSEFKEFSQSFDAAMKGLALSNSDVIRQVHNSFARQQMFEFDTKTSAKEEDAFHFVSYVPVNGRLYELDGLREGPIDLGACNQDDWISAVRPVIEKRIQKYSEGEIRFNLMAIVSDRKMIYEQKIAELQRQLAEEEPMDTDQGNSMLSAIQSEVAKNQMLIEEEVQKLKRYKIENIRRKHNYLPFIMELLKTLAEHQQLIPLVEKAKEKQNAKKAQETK
# In short: as §1
# USP10 = USP10 (UniProt Q14694)
# In short: as §1
# USP15 = target: T6, USP15 (UniProt Q9Y4E8)
# T6 sequence (whole entry): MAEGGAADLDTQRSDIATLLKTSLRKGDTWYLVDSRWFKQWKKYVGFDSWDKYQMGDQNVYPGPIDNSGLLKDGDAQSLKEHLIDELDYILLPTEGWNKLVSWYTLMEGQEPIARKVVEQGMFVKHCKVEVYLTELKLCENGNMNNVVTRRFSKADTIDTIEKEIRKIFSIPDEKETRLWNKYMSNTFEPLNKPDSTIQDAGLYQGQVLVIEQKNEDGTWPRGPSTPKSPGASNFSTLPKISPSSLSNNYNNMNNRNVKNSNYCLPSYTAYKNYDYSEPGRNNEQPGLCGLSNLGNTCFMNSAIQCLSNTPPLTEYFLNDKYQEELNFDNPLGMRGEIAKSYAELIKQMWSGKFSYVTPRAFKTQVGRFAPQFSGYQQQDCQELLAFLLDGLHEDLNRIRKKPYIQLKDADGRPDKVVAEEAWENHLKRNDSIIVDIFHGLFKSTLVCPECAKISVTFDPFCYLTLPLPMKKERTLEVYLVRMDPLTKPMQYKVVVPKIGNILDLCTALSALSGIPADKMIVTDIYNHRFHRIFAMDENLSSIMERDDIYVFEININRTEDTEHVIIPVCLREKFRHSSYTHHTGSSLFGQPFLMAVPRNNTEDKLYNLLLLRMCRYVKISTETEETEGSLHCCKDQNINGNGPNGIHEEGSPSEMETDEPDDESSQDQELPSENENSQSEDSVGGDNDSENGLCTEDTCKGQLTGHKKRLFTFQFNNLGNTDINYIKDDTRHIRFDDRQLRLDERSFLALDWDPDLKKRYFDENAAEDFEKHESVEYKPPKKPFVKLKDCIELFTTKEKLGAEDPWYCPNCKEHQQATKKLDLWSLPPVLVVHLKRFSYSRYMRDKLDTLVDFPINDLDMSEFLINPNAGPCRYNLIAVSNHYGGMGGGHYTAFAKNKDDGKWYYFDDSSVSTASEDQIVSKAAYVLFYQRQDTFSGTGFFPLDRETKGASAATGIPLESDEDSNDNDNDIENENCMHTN
# In short: as §1
# UCHL1, sequence (P09936 whole entry, looked up): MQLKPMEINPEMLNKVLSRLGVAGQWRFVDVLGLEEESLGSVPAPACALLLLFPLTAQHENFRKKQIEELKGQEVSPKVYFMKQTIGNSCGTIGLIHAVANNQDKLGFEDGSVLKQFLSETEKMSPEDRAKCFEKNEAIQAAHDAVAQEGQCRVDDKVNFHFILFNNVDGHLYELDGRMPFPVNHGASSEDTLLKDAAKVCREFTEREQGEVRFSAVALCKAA
# USP10, sequence (Q14694 whole entry): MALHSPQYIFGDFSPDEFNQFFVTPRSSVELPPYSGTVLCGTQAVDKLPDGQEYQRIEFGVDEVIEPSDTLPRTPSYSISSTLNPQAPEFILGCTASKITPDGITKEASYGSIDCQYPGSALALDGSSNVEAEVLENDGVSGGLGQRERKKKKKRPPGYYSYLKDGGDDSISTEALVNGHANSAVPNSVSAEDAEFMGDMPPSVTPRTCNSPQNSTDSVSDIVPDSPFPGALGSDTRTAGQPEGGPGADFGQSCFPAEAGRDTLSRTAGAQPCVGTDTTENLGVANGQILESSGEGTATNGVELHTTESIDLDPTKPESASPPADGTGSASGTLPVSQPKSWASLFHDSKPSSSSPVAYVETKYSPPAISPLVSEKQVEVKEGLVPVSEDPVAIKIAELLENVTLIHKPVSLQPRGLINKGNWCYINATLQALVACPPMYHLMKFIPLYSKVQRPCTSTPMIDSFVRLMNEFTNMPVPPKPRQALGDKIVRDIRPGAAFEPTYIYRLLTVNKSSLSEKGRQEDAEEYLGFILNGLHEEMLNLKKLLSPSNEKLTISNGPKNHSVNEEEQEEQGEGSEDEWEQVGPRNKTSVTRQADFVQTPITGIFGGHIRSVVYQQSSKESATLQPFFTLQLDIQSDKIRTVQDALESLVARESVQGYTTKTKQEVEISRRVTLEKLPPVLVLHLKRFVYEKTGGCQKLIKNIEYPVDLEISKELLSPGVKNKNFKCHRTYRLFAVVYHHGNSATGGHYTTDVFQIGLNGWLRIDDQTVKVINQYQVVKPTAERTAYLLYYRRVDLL
structure (smiles),measurement,setting,value
O=C(CCl)NCCc1ccc2c(c1)OCCO2,log2 ratio of Biotin-Ahx-Ub-VS probe labelling,OTUD6B,-0.218
same,log2 ratio of Biotin-Ahx-Ub-VS probe labelling,OTUD7B,-0.434
same,log2 ratio of Biotin-Ahx-Ub-VS probe labelling,PRPF8,0.0207
same,log2 ratio of Biotin-Ahx-Ub-VS probe labelling,PSMD7,-0.153
same,log2 ratio of Biotin-Ahx-Ub-VS probe labelling,UCHL1,-1.2 (active)
same,log2 ratio of Biotin-Ahx-Ub-VS probe labelling,UCHL3,-0.0656
same,log2 ratio of Biotin-Ahx-Ub-VS probe labelling,UCHL5,-0.156
same,log2 ratio of Biotin-Ahx-Ub-VS probe labelling,USP10,-0.3
same,log2 ratio of Biotin-Ahx-Ub-VS probe labelling,USP15,-0.184
